{"source": "PubChem BioAssay (Tox21)", "note": "Several values for one entry are separate records, joined by “and”; a condition that tells them apart may be missing. Equal entries are not always repeated. Records with an inconclusive call do not appear. A call without a number means that no potency is given here. Values without a mark were called inactive. Activity calls are given as the source filed them. Calls come from the whole dose curve; as a rule, active = well fitted cell-killing curve with a large enough effect in the repeat runs; inconclusive = weak or mixed curves, or effect the other way; inactive = no such curve, though single readings can be large or run the other way. Potency is the fitted concentration of half-maximal effect.", "data": [{"experiment": "qHTS assay for identifying genotoxic compounds that show differential cytotoxicity against isogenic chicken DT40 cell lines with known DNA damage response pathways - wild type cell line (AID 743012); note: nearly all actives have a fitted effect of over 60% in size", "conditions": "DT40 wild type chicken cells viability, CellTiter-Glo, 40 h; series mostly up to 68.4 µM", "text": "U.S. Tox21 Program National Center for Advancing Translational Sciences [NCATS] NIH Chemical Genomics Center [NCGC] U.S. Environmental Protection Agency [EPA] National Institutes of Environmental Health Sciences [NIEHS] National Toxicology Program [NTP] U.S. Food and Drug Administration [FDA] Tox21 Assay Overview: DNA repair pathways play a critical role in cellular homeostasis by repairing DNA damage induced by endogenous processes and xenobiotics. Isogenic chicken DT40 cell lines deficient in different DNA repair pathways can be used to identify genotoxic compounds and aid in characterizing the nature of the DNA damage induced. Two DNA repair-deficient cell lines with disrupted genes, Rad54/Ku70 or Rev3, were used to screen the Tox21 10K compound library. Possible genotoxicity was based on the presence of a significant increase in cytotoxicity in one or more of the DNA repair-deficient cell lines compared to that observed in the parental DNA repair-proficient cell line. CellTiter Glo viability assay (Promega, Madison, WI) was used to measure cell viability in these cells after compound treatment. This assay includes the data from the wild type cell line.\nTox21 Assay Protocol Summary: 300 DT40 wild type cells in 5 uL/well were dispensed into white, solid-bottom 1536-well plates using a Multidrop Combi (ThermoFisher Scientific, Waltham, MA) dispenser. After the assay plates were incubated at 37 C/5% CO2 for approximately 0.5 hour, 23 nL of compounds dissolved in DMSO, positive controls or DMSO only was transferred into the assay plate by a pintool work station (Kalypsys, San Diego, CA). The assay plates were incubated at 37 C/5% CO2 for 40 hours. After 5 uL per well of CellTiter-Glo reagent was added into each well of the assay plates, the plates were incubated for 30 min at room temperature and the luminescence intensity of the plates was measured using a ViewLux (PerkinElmer, Shelton, CT) plate reader.", "values": [{"smiles": "COc1ccc(S(=O)(=O)N2C(=O)[C@@](c3ccccc3OC)(N3C[C@H](O)C[C@H]3C(=O)N(C)C)c3cc(Cl)ccc32)c(OC)c1", "Potency": "48.6 µM (active)"}, {"smiles": "OCCN1CCN(CCCN2c3ccccc3C=Cc3ccccc32)CC1", "Potency": "5.96 µM (active) and 13.3 µM (active)"}, {"smiles": "CC(C)CC(=O)C1C(=O)c2ccccc2C1=O", "Potency": "inactive"}, {"smiles": "CCC(C)c1cc(C(C)(C)C)c(O)c(C(C)(C)C)c1", "note": "(stereo not given)", "Potency": "inactive"}, {"smiles": "O=C(O)c1ccc(S(=O)(=O)O)cc1C(=O)O", "Potency": "inactive"}, {"smiles": "CC(C)(COC(=O)c1ccccc1)COC(=O)c1ccccc1", "Potency": "54.5 µM (active)"}, {"smiles": "CCC(C)O", "note": "(stereo not given)", "Potency": "inactive"}, {"smiles": "O=CC1CC=CCC1", "note": "(stereo not given)", "Potency": "inactive"}, {"smiles": "O=[N+]([O-])c1cccc(S(=O)(=O)O)c1", "Potency": "inactive"}, {"smiles": "CC[N+]1(CC)CCC(=C(c2ccccc2)c2ccccc2)C1C", "note": "(stereo not given)", "Potency": "8.41 µM (active)"}, {"smiles": "CC(C)Nc1ccc(NC(C)C)c2c1C(=O)c1ccccc1C2=O", "Potency": "inactive"}, {"smiles": "CN(C)c1ccc(CCO)cc1", "Potency": "inactive"}, {"smiles": "OC(C#CCN1CCCC1)(c1ccccc1)c1ccccc1", "Potency": "23.7 µM (active)"}, {"smiles": "C[C@@H]1C[C@H]2O[C@@]3(O[C@@H]2C(C)(C)O)[C@H](O)[C@@]2(C)[C@@H]4CC[C@H]5C(C)(C)[C@@H](O[C@@H]6OC[C@@H](O)[C@H](O)[C@H]6O)CC[C@@]56C[C@@]46CC[C@]2(C)[C@@H]13", "Potency": "inactive"}, {"smiles": "NC(=O)C(c1ccccc1)(c1ccccc1)[C@@H]1CCN(CCc2ccc3c(c2)CCO3)C1", "Potency": "11.9 µM (active)"}, {"smiles": "CCOc1ccc(N=Nc2ccc(/C=C/c3ccc(N=Nc4ccc(OCC)cc4)cc3S(=O)(=O)O)c(S(=O)(=O)O)c2)cc1", "Potency": "inactive"}, {"smiles": "CC1OC(=O)C(C)OC1=O", "note": "(stereo not given)", "Potency": "inactive"}, {"smiles": "O=C(O)CNCC(=O)O", "activity change, negative = cytotoxicity": "8.65% [at 8.52 µM]"}, {"smiles": "Cc1cccc(C)c1OCC(=O)N[C@@H](Cc1ccccc1)[C@@H](O)C[C@H](Cc1ccccc1)NC(=O)[C@H](C(C)C)N1CCCNC1=O", "Potency": "16.8 µM (active)"}, {"smiles": "CNCCCCOc1ccccc1Cc1ccccc1", "Potency": "4.22 µM (active)"}, {"smiles": "C=C(C)C(=O)OCCO", "Potency": "inactive"}, {"smiles": "COC(C)OC", "Potency": "inactive"}, {"smiles": "CCCCCCCCCCCCCCCCOS(=O)(=O)O", "Potency": "inactive"}, {"smiles": "CCCCCCCN", "Potency": "inactive"}, {"smiles": "CCCCC1=NC2(CCCC2)C(=O)N1Cc1ccc(-c2ccccc2-c2nn[nH]n2)cc1", "Potency": "inactive"}, {"smiles": "CCN(CC)CCOC(=O)C(c1ccccc1)C1CCCCC1", "note": "(stereo not given)", "Potency": "21.1 µM (active)"}, {"smiles": "CCCCOC(=O)CCCCCCCC(=O)OCCCC", "Potency": "inactive"}, {"smiles": "CCCCCCCCCc1ccc(OCCOCCO)cc1", "Potency": "2.37 µM (active) and 909 nM (active)"}, {"smiles": "CCNc1cc(O)ccc1C", "Potency": "inactive"}, {"smiles": "O=C1OC(=O)C2C3C=CC(C3)C12", "note": "(stereo not given)", "Potency": "inactive"}, {"smiles": "Brc1c2ccccc2c(Br)c2ccccc12", "activity change, negative = cytotoxicity": "2.6% [at 8.52 µM]"}, {"smiles": "C=CC(=O)OCCOc1ccccc1", "Potency": "54.4 µM (active)"}, {"smiles": "CN(C)C(=O)NC1(c2ccccc2)CCN(CC[C@@]2(c3ccc(F)c(F)c3)CN(C(=O)c3ccccc3)CCO2)CC1", "Potency": "40.2 µM (active)"}, {"smiles": "C[Si](C)(CCCN)O[Si](C)(C)CCCN", "Potency": "inactive"}, {"smiles": "CCOC(=O)c1cccnc1", "Potency": "inactive"}, {"smiles": "NCC(=O)CCC(=O)O", "Potency": "inactive"}, {"smiles": "CN(Cc1ccc(C(C)(C)C)cc1)Cc1cccc2ccccc12", "Potency": "inactive"}, {"smiles": "CCOC(=O)NCCOc1ccc(Oc2ccccc2)cc1", "Potency": "61.1 µM (active)"}, {"smiles": "COc1ccc(-c2nc3ccc(C4=NNC(=O)CC4C)cc3[nH]2)cc1", "note": "(stereo not given)", "Potency": "11.9 µM (active)"}, {"smiles": "COc1cc(C(=O)OCCCN2CCCN(CCCOC(=O)c3cc(OC)c(OC)c(OC)c3)CC2)cc(OC)c1OC", "Potency": "8.41 µM (active)"}]}]}
